Our source for the outcome and AC50 values is PubChem BioAssay (EPA / NIEHS).

Calls of active or inactive are those of the source. How the source made its calls: active means hit-call score of the fitted dose curve at least 0.9, where 1 is the maximum; inactive means score below 0.9.

Experiment [1] can be described thus: APR_HepG2_NuclearSize_24hr: Apredica 24-hour HepG2 Assay for Nuclear Size (AID 2282907). The settings on record: high-content imaging, actives raise or lower the signal. The essentials: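 HepG2, 24 hr dosing, 10-pt 0.39–200 uM, duplicates, 0.5% DMSO final; 3.7% formaldehyde fix, 0.5% Triton X-100; Hoechst 33342 nuclear stain; ArrayScan HCS, Cell Cycle analysis → nuclear size; bidirectional fit vs DMSO.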

Experiment [2] can be described thus: APR_HepG2_CellLoss_24hr: Apredica 24-hour HepG2 Assay for Cell Loss (AID 2282908).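 On AC50: fit in both directions so a hit may be cell loss or gain.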 The settings on record: high-content imaging. Put shortly:
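10-pt dose, 0.39–200 uM, n=2/plate; DMSO 0.5% v/v final as negative control. Fix 3.7% formaldehyde 30 min RT, permeabilize 0.5% Triton X-100, stain Hoechst 33342 2 ug/mL, image 20x. Nuclear count, bidirectional fit vs DMSO.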

The nature of experiment [3]: APR_HepG2_MicrotubuleCSK_24hr: Apredica 24-hour HepG2 Assay for Microtubule CSK Stabilty (AID 2282909). Conditions: HepG2 microtubule cytoskeleton imaging, actives raise or lower the signal. The essentials:
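Human liver HepG2, 24 h dosing, 0.39–200 uM ×10 conc, dup, 0.5% DMSO. 3.7% formaldehyde fix, 0.5% Triton perm, anti-alpha-tubulin (1:200)/Cy5 secondary + Hoechst. HCS imaging, 6 fields/well; gain/loss fit vs DMSO.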

The nature of experiment [4]: APR_HepG2_MitoticArrest_24hr: Apredica 24-hour HepG2 Assay for Mitotic Arrest (AID 2282910). The settings on record: high-content imaging, actives raise or lower the signal. The essentials:
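Compounds are dosed onto HepG2 cells across ten concentrations up to 200 uM for 24 hr. Cells are then fixed in 3.7% formaldehyde, permeabilised, and labelled for phospho-histone H3 and nuclei; images are scored by cell cycle analysis and fitted bidirectionally relative to DMSO.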

The nature of experiment [5]: APR_HepG2_MitoMembPot_24hr: Apredica 24-hour HepG2 Assay for Mitochondrial Membrane Potential (AID 2282911). The settings on record: imaging, actives raise or lower the signal. Put shortly: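 Human hepatoma HepG2 cultures received ten compound concentrations up to 200 uM for 24 hr. Membrane-potential dye signal, captured by automated fluorescence microscopy, was scored for gain or loss against DMSO controls.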

Experiment [6] can be described thus: APR_HepG2_MitoMass_24hr: Apredica 24-hour HepG2 Assay for Mitochondrial Mass (AID 2282912). The settings on record: high-content imaging, actives raise or lower the signal. The essentials: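 Mitochondrial mass is read as MitoTracker Red fluorescence intensity from automated imaging, with bidirectional curve fitting relative to DMSO. HepG2 cells received compound (0.39–200 uM, 0.5% DMSO final) for 24 hr and were dye-loaded (250 nM, 30 min) before formaldehyde fixation.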

Experiment [7] in a line: APR_HepG2_CellCycleArrest_72hr: Apredica 72-hour HepG2 Assay for Cell Cycle Arrest (AID 2282914). The settings on record: high-content imaging, actives raise or lower the signal. Put shortly:
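Cell cycle arrest in HepG2 was scored from nuclear DNA content after 72 hr compound treatment (0.39–200 uM). Activity, either gain or loss, was fitted against the DMSO baseline.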

The nature of experiment [8]: APR_HepG2_CellLoss_72hr: Apredica 72-hour HepG2 Assay for Cell Loss (AID 2282915). The settings on record: high-content imaging. Put shortly: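 Cell number comes from Hoechst 33342-labelled nuclei, imaged at 20x after 3.7% formaldehyde fixation. Dosing was 0.39–200 uM, ten concentrations in duplicate, 0.5% DMSO final, for 72 h. Bidirectional fit relative to DMSO baseline.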

Experiment [9] in a line: APR_HepG2_p53Act_24hr: Apredica 24-hour HepG2 Assay for p53 Activation (AID 2282913).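 Further: p53 protein immunofluorescence averaged per cell in HepG2 with Hoechst nuclei.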 Conditions: high-content imaging, actives raise or lower the signal. The essentials: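 Automated fluorescence imaging quantifies p53 immunostaining in HepG2 cells after a 24 hr exposure (0.39–200 uM, duplicate, 0.5% DMSO). Nuclei are located by Hoechst 33342 staining.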

For `O=C(O)c1cc(Oc2ccc(C(F)(F)F)cc2Cl)ccc1[N+](=O)[O-]`, the outcome in [1], in experiment [2], in experiment [3], in experiment [4], in [5] and in experiment [6] was inactive. Moreover, the call in [7] and in [8] was inactive.

The AC50 is the concentration at which the activity in the assay is half-maximal. Regarding `CCCOCC(=Nc1ccc(Cl)cc1C(F)(F)F)n1ccnc1`, the compound was called inactive in experiment [1], in experiment [2], in experiment [3], in [4], in experiment [5] and in [6]. Further, the call in experiment [9] and in experiment [7] was inactive. Also, the AC50 in [8] is 100 µM (active).

On to `CCOP(=S)(OCC)Oc1cc(C)nc(C(C)C)n1`, for which the compound was called inactive in experiment [1], in [2], in experiment [3], in experiment [4], in [5] and in [6]. The result in experiment [9], in experiment [7] and in experiment [8] was inactive.

On to `O=[N+]([O-])c1cc(C(F)(F)F)c(Cl)c([N+](=O)[O-])c1Nc1ncc(C(F)(F)F)cc1Cl`, for which the compound was called inactive in experiment [1], in [4], in experiment [5] and in [6]. For the same compound, the AC50 is 49.5 µM (active) in experiment [2], 1.14 µM (active) in [3], 0.676 µM (active) in experiment [7] and 1.33 µM (active) in [8].

Consider `C=C(C)[C@H]1Cc2c(ccc3c2O[C@@H]2COc4cc(OC)c(OC)cc4[C@@H]2C3=O)O1`, for which the result in experiment [1], in experiment [3], in experiment [4] and in [6] was inactive. The AC50 in experiment [2] is 15.7 µM (active); in [5], 0.295 µM (active); in experiment [7], 0.283 µM (active); in experiment [8], 12.8 µM (active).

With `CCOC(=O)CC(SP(=O)(OC)OC)C(=O)OCC` (configuration not stated), the compound was classed as inactive in [1], in experiment [2], in experiment [3], in experiment [4], in [5] and in experiment [6]. Besides, the compound was called inactive in [9], in experiment [7] and in experiment [8].

Regarding `CNC(=O)ON=C(SC)C(=O)N(C)C`, the compound was classed as inactive in experiment [1], in experiment [2], in experiment [3], in experiment [4], in experiment [5] and in [6]. Besides, the result in [9] and in [7] was inactive. Further, the AC50 in [8] is 100 µM (active).

Consider `CCCSP(=O)(OCC)Oc1ccc(Br)cc1Cl` (configuration not stated), for which the compound was classed as inactive in experiment [1], in experiment [4], in experiment [5], in experiment [6], in experiment [9] and in [7]. Also, the concentration at half-maximal activity (AC50) in experiment [2] is 108 µM (active); in experiment [3], 113 µM (active); in experiment [8], 114 µM (active).

As to `CC(C)N(C(=O)SCC(Cl)=C(Cl)Cl)C(C)C`, the call in experiment [1], in experiment [3], in [4], in experiment [5], in experiment [6] and in experiment [9] was inactive. Also, in experiment [7], the outcome was inactive. The concentration at half-maximal activity (AC50) in experiment [2] was 113 µM (active); in experiment [8], 110 µM (active).

Take `CC(=NC#N)N(C)Cc1ccc(Cl)nc1`: the outcome in experiment [1], in [2], in experiment [3], in [4], in experiment [5] and in experiment [6] was inactive. Moreover, the compound was classed as inactive in experiment [9], in [7] and in experiment [8].

Regarding `COc1ccc(C(=CC(=O)N2CCOCC2)c2ccc(Cl)cc2)cc1OC`, the compound was classed as inactive in [1], in [2], in experiment [3], in experiment [4], in [6] and in experiment [9]. Further, the compound was called inactive in experiment [7]. For the same compound, the results for the AC50 in [5] and in experiment [8] were 8.19 µM (active) and 31.1 µM (active), respectively.

Turning to `CNC(=O)Oc1cccc2c1OC(C)(C)O2`, the outcome in [1], in experiment [3], in experiment [4], in [5], in [6] and in [9] was inactive. Besides, in experiment [7], the compound was called inactive. Further, the AC50 was 83.8 µM (active) in experiment [2] and 86.6 µM (active) in [8].

On to `C#CC(C)(C)NC(=O)c1cc(Cl)cc(Cl)c1`, for which the result in experiment [1], in experiment [2], in experiment [3], in experiment [4], in experiment [5] and in [6] was inactive. Also, the outcome in experiment [9] and in experiment [7] was inactive. Moreover, the AC50 in [8] is 69.1 µM (active).

Regarding `COc1cccc(C(=O)NN(C(=O)c2cc(C)cc(C)c2)C(C)(C)C)c1C`, the result in experiment [1], in experiment [2], in experiment [3], in experiment [4], in experiment [5] and in experiment [6] was inactive. Besides, the call in [9], in [7] and in experiment [8] was inactive.

In the case of `O=c1ccc(=O)[nH][nH]1`, the compound was called inactive in experiment [1], in experiment [2], in experiment [3], in experiment [4], in experiment [5] and in experiment [6]. The compound was classed as inactive in [9], in experiment [7] and in experiment [8].

On to `Cc1ccn2nc(S(=O)(=O)Nc3c(F)cccc3F)nc2n1`, for which the outcome in experiment [1], in [2], in [3], in [4], in experiment [5] and in experiment [6] was inactive. The result in experiment [7] and in [8] was inactive.

Take `CCOP(=O)(NC(C)C)Oc1ccc(SC)c(C)c1` (configuration not stated): the compound was called inactive in [1], in experiment [2], in experiment [3], in [4], in experiment [5] and in [6]. Moreover, the compound was called inactive in experiment [9] and in [7]. Also, the AC50 in [8] was 89.2 µM (active).

On to `COc1cc(OC)nc(Sc2cccc(Cl)c2C(=O)O)n1`, for which the result in experiment [1], in [2], in [3], in experiment [4], in experiment [5] and in experiment [6] was inactive. Moreover, the result in experiment [9], in experiment [7] and in experiment [8] was inactive.

Turning to `CSc1nc(NC(C)C)nc(NC(C)C)n1`, the outcome in experiment [1], in experiment [2], in [3], in experiment [4], in experiment [5] and in experiment [6] was inactive. For the same compound, the compound was called inactive in experiment [9], in experiment [7] and in [8].
